Experiment [1] in a line: Quantitative High-Throughput drug screen in 47 multiple myeloma cell lines against the NCATS MIPE library collection: KHM11_PLB cell viability assay (AID 1918962). Also: nearly all actives have a fitted effect of over 35% in size. Also: potency is read from the fitted curve at half-maximal effect. In a few lines: (§1)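 Myeloma cell lines, 500 cells per well, exposed to MIPE 4.0 library compounds for 48 h at 37C, 5% CO2. Viability from ATP by CellTiter-Glo luminescence; normalised to DMSO (100%) and media-only (0%) wells.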

A short description of experiment [2]: Quantitative High-Throughput drug screen in 47 multiple myeloma cell lines against the NCATS MIPE library collection: JIM3_ECACC cell viability assay (AID 1918963; also: nearly all actives have a fitted effect of over 35% in size; also: potency is read from the fitted curve at half-maximal effect). The procedure, abridged: as §1
A short description of experiment [3]: Quantitative High-Throughput drug screen in 47 multiple myeloma cell lines against the NCATS MIPE library collection: JIM1_ECACC cell viability assay (AID 1918964). In a few lines: (§2)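 CellTiter-Glo ATP luminescence gave viability after 48 h compound treatment at 37C of 500 multiple myeloma cells per well. Normalisation used DMSO-only wells as 100% and media-only wells as 0% viability; primary qHTS of approved and investigational drugs.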

The nature of experiment [4]: Quantitative High-Throughput drug screen in 47 multiple myeloma cell lines against the NCATS MIPE library collection: KMS27_JCRB cell viability assay (AID 1918970). Also: nearly all actives have a fitted effect of over 30% in size. Also: potency is read from the fitted curve at half-maximal effect. To be noted: KMS27 myeloma cells, CellTiter-Glo ATP viability, 48 h; viability (% of DMSO): at 45.8 µM (top of the series). In a few lines:
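CellTiter-Glo luminescence after 48 h drug exposure at 37 °C; 500 cells/well, 1536-well format, pin-tool compound addition; DMSO = 100%, media-only = 0% viability.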
On the technique in general: ATP-based viability assays read luminescence as a measure of living cells.

Experiment [5] in a line: Quantitative High-Throughput drug screen in 47 multiple myeloma cell lines against the NCATS MIPE library collection: KMS12PE_JCRB cell viability assay (AID 1918972). Also: nearly all actives have a fitted effect of over 30% in size. Also: potency is read from the fitted curve at half-maximal effect. In a few lines: as §1
Experiment [6] can be described thus: Quantitative High-Throughput drug screen in 47 multiple myeloma cell lines against the NCATS MIPE library collection: KMS26_JCRB cell viability assay (AID 1918975). Also: nearly all actives have a fitted effect of over 45% in size. Also: potency is read from the fitted curve at half-maximal effect. In a few lines: (§3)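 Myeloma cells (500 per well) were exposed to MIPE 4.0 compounds by pin transfer and incubated 48 hours at 37C, 5% CO2. Viability was read as ATP by CellTiter-Glo luminescence, normalised to DMSO (100%) and media-only (0%) wells.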

Experiment [7] can be described thus: Quantitative High-Throughput drug screen in 47 multiple myeloma cell lines against the NCATS MIPE library collection: MMM1_PLB cell viability assay (AID 1918976). Also: nearly all actives have a fitted effect of over 35% in size. Also: potency is read from the fitted curve at half-maximal effect. In a few lines:
(§4)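 500 cells/well per myeloma line exposed to pinned MIPE 4.0 compounds for 48 h at 37 °C, 5% CO2. Viability read as ATP by CellTiter-Glo luminescence, normalised to DMSO-only (100%) and media-only (0%) wells.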

Experiment [8] in a line: Quantitative High-Throughput drug screen in 47 multiple myeloma cell lines against the NCATS MIPE library collection: MOLP8_DSMZ cell viability assay (AID 1918977). Also: nearly all actives have a fitted effect of over 45% in size. Also: potency is read from the fitted curve at half-maximal effect. The procedure, abridged: as §4
Experiment [9] is described as follows: Quantitative High-Throughput drug screen in 47 multiple myeloma cell lines against the NCATS MIPE library collection: NCIH929_DSMZ cell viability assay (AID 1918978). Also: nearly all actives have a fitted effect of over 35% in size. Also: potency is read from the fitted curve at half-maximal effect. In a few lines: as §4
The nature of experiment [10]: Quantitative High-Throughput drug screen in 47 multiple myeloma cell lines against the NCATS MIPE library collection: OCIMY1_PLB cell viability assay (AID 1918979). Also: nearly all actives have a fitted effect of over 35% in size. Also: potency is read from the fitted curve at half-maximal effect. In a few lines: as §4
Experiment [11] in a line: Quantitative High-Throughput drug screen in 47 multiple myeloma cell lines against the NCATS MIPE library collection: INA6_PLB cell viability assay (AID 1918965; also: nearly all actives have a fitted effect of over 55% in size; also: potency is read from the fitted curve at half-maximal effect). In a few lines: as §1
The nature of experiment [12]: Quantitative High-Throughput drug screen in 47 multiple myeloma cell lines against the NCATS MIPE library collection: H1112_PLB cell viability assay (AID 1918967; also: nearly all actives have a fitted effect of over 30% in size; also: potency is read from the fitted curve at half-maximal effect). In a few lines:
as §2

The nature of experiment [13]: Quantitative High-Throughput drug screen in 47 multiple myeloma cell lines against the NCATS MIPE library collection: Karpas25_ECACC cell viability assay (AID 1918968; also: nearly all actives have a fitted effect of over 35% in size; also: potency is read from the fitted curve at half-maximal effect). The procedure, abridged:
as §2

A short description of experiment [14]: Quantitative High-Throughput drug screen in 47 multiple myeloma cell lines against the NCATS MIPE library collection: MM1S_ATCC cell viability assay (AID 1918980). Also: nearly all actives have a fitted effect of over 45% in size. Also: potency is read from the fitted curve at half-maximal effect. The procedure, abridged:
as §4

Experiment [15] in a line: Quantitative High-Throughput drug screen in 47 multiple myeloma cell lines against the NCATS MIPE library collection: MM1R_ATCC cell viability assay (AID 1918981). Also: nearly all actives have a fitted effect of over 35% in size. Also: potency is read from the fitted curve at half-maximal effect. The procedure, abridged: as §4
Experiment [16] is described as follows: Quantitative High-Throughput drug screen in 47 multiple myeloma cell lines against the NCATS MIPE library collection: JJN3_DSMZ cell viability assay (AID 1918966; also: nearly all actives have a fitted effect of over 50% in size; also: potency is read from the fitted curve at half-maximal effect). The procedure, abridged: as §2
Experiment [17] can be described thus: Quantitative High-Throughput drug screen in 47 multiple myeloma cell lines against the NCATS MIPE library collection: KMS12BM_JCRB cell viability assay (AID 1918971). Also: nearly all actives have a fitted effect of over 35% in size. Also: potency is read from the fitted curve at half-maximal effect. In a few lines: as §3
Experiment [18] in a line: Quantitative High-Throughput drug screen in 47 multiple myeloma cell lines against the NCATS MIPE library collection: KMS20_JCRB cell viability assay (AID 1918973). Also: potency is read from the fitted curve at half-maximal effect; nearly all actives have a fitted effect of over 45% in size. In a few lines:
as §2

Results filed as inconclusive are left out. Active and inactive are the calls of the source. Calls follow the shape of the dose curve; as a rule, active = well fitted curve in the direction sought with a large enough effect; inconclusive = small, poorly fitted or top-dose-only effect, or another doubt; inactive = no such curve, though single readings can be large; an effect the other way counts as inactive or inconclusive.

For the compound `CC(Oc1ccc(O)cc1)(P(=O)(O)O)P(=O)(O)O`, the Potency result in [1], in [2], in experiment [3], in experiment [4], in [5] and in [6] was “inactive” throughout. Besides, the Potency result in [7], in experiment [8], in experiment [9] and in experiment [10] was “inactive” in each case.
Take `O=S(=O)(O)CCSSCCS(=O)(=O)O`: the Potency entry in experiment [1], in experiment [2], in [11], in [12], in experiment [13] and in experiment [4] was “inactive” throughout. The Potency entry in experiment [6] and in experiment [15] was “inactive” in each case. Besides, in experiment [14], the Potency was 18700 nM (active).
Turning to `COc1ccc(Nc2nccc(NCCO)n2)cc1`, the Potency entry in experiment [1], in experiment [2], in experiment [3], in [12], in [13] and in experiment [4] was “inactive” throughout. Moreover, the Potency result in experiment [6] and in experiment [9] was “inactive” each time.
Regarding `O=C(O)C=Cc1ccc(Cn2ccnc2)cc1`, the Potency result in experiment [1], in experiment [2], in experiment [3], in experiment [16], in [13] and in experiment [17] was “inactive” each time. Further, the Potency entry in experiment [5], in experiment [6], in experiment [8], in experiment [9], in [14] and in [15] was “inactive” throughout.
On to `CC(C)NC[C@@H](C(=O)N1CCN(c2ncnc3c2[C@H](C)C[C@H]3O)CC1)c1ccc(Cl)cc1`, for which the Potency in experiment [1] was 14800 nM (active); in [2], 1660 nM (active); in [11], 4180 nM (active); in [16] it was 6620 nM (active); in [12] it was 3720 nM (active); in experiment [13], 469 nM (active). Further, the Potency in experiment [4] was 1870 nM (active); in experiment [17] it was 6620 nM (active); in experiment [5], 469 nM (active); in [18] it was 743 nM (active); in experiment [6] it was 1320 nM (active); in experiment [7], 26.4 nM (active). Further, the Potency is 296 nM (active) in experiment [8]; 105 nM (active) in experiment [9]; 16600 nM (active) in [10]; 46.9 nM (active) in experiment [14]; 105 nM (active) in experiment [15].
Turning to `CN[C@@H]1C[C@H]2O[C@@](C)([C@H]1OC)n1c3ccccc3c3c4c(c5c6ccccc6n2c5c31)C(=O)N[C@H]4O`, the Potency is 29.6 nM (active) in experiment [1]; 148 nM (active) in [2]; 41.8 nM (active) in experiment [11]; 1660 nM (active) in [16]; 526 nM (active) in experiment [12]; 132 nM (active) in [13]. Further, the Potency was 148 nM (active) in [4]; 148 nM (active) in [18]; 1660 nM (active) in experiment [6]; 1480 nM (active) in [7]; 118 nM (active) in [9]; 935 nM (active) in [10]. Also, the Potency in experiment [14] was 332 nM (active); in experiment [15], 372 nM (active).
`COc1ccc(Nc2cc(-c3cnc(N)nc3)nc(N3CCOCC3)n2)cn1`: the Potency in experiment [1] is 4180 nM (active); in experiment [2] it was 3720 nM (active); in experiment [11], 4180 nM (active); in experiment [16] it was 4690 nM (active); in experiment [13] it was 1660 nM (active); in experiment [4] it was 372 nM (active). In addition, the Potency in [17] was 2960 nM (active); in [5], 2090 nM (active); in [18], 4180 nM (active); in [6] it was 4180 nM (active); in experiment [7] it was 1870 nM (active); in [8] it was 833 nM (active). Also, the Potency was 264 nM (active) in [9], 4690 nM (active) in experiment [14] and 1660 nM (active) in [15].
